# In PubChem BioAssay (NCATS):
# Results filed as inconclusive are left out. Where a call stands in place of a potency, no number is given. Active and inactive are the calls of the source. Calls come from the whole dose curve; as a rule, active = well fitted curve in the direction sought with a large enough effect; inconclusive = small, poorly fitted or top-dose-only effect, or another doubt; inactive = no such curve, though single readings can be large; an effect the other way counts as inactive or inconclusive.
# What was measured:
# [1] = Quantitative High-Throughput drug screen in 47 multiple myeloma cell lines against the NCATS MIPE library collection: ARD_JJKsccE7 cell viability assay (AID 1918929; note: potency is the fitted concentration of half-maximal effect)
# Summary of the method: (§1)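 CellTiter-Glo ATP luminescence gave viability after 48 h compound treatment at 37C of 500 multiple myeloma cells per well. Normalisation used DMSO-only wells as 100% and media-only wells as 0% viability; primary qHTS of approved and investigational drugs.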
# [2] = Quantitative High-Throughput drug screen in 47 multiple myeloma cell lines against the NCATS MIPE library collection: KMM1_JCRB cell viability assay (AID 1918960); note: nearly all actives have a fitted effect of over 30% in size; note: potency is the fitted concentration of half-maximal effect
# Summary of the method: (§2)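 Each line was plated at 500 cells/well and treated 48 h with library drugs. Viability came from CellTiter-Glo luminescence relative to DMSO and cell-free medium controls.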
# [3] = Quantitative High-Throughput drug screen in 47 multiple myeloma cell lines against the NCATS MIPE library collection: JIM3_ECACC cell viability assay (AID 1918963; note: nearly all actives have a fitted effect of over 35% in size; note: potency is the fitted concentration of half-maximal effect)
# Summary of the method: (§3)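 Approved and investigational drugs from MIPE 4.0 were added by pin tool to 500 cells per well. After 48 hours at 37C, ATP-based CellTiter-Glo luminescence indicated remaining viability.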
# [4] = Quantitative High-Throughput drug screen in 47 multiple myeloma cell lines against the NCATS MIPE library collection: JIM1_ECACC cell viability assay (AID 1918964; note: potency is the fitted concentration of half-maximal effect)
# Summary of the method: as §1
# [5] = Quantitative High-Throughput drug screen in 47 multiple myeloma cell lines against the NCATS MIPE library collection: JJN3_DSMZ cell viability assay (AID 1918966; note: nearly all actives have a fitted effect of over 50% in size; note: potency is the fitted concentration of half-maximal effect)
# Summary of the method: as §1
# [6] = Quantitative High-Throughput drug screen in 47 multiple myeloma cell lines against the NCATS MIPE library collection: Karpas25_ECACC cell viability assay (AID 1918968; note: nearly all actives have a fitted effect of over 35% in size; note: potency is the fitted concentration of half-maximal effect)
# Summary of the method: as §1
# [7] = Quantitative High-Throughput drug screen in 47 multiple myeloma cell lines against the NCATS MIPE library collection: KMS27_JCRB cell viability assay (AID 1918970); note: nearly all actives have a fitted effect of over 30% in size; note: potency is the fitted concentration of half-maximal effect
# Summary of the method: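 Each line is seeded at 500 cells per well and treated with library compounds for 48 hours under 37 °C, 5% CO2. CellTiter-Glo is then added for 5 min at room temperature before median relative luminescence is recorded.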
# [8] = Quantitative High-Throughput drug screen in 47 multiple myeloma cell lines against the NCATS MIPE library collection: KMS12BM_JCRB cell viability assay (AID 1918971); note: nearly all actives have a fitted effect of over 35% in size; note: potency is the fitted concentration of half-maximal effect
# Summary of the method: as §3
# [9] = Quantitative High-Throughput drug screen in 47 multiple myeloma cell lines against the NCATS MIPE library collection: KMS12PE_JCRB cell viability assay (AID 1918972); note: nearly all actives have a fitted effect of over 30% in size; note: potency is the fitted concentration of half-maximal effect
# Summary of the method: (§4)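 Inhibition of cell viability is measured here. Each line was plated at 500 cells per well, treated with MIPE 4.0 drugs, kept 48 hours at 37C, then assayed for ATP content by CellTiter-Glo luminescence.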
# [10] = Quantitative High-Throughput drug screen in 47 multiple myeloma cell lines against the NCATS MIPE library collection: ARP1_JJKsccF8 cell viability assay (AID 1918928; note: nearly all actives have a fitted effect of over 40% in size; note: potency is the fitted concentration of half-maximal effect)
# Summary of the method: as §2
# [11] = Quantitative High-Throughput drug screen in 47 multiple myeloma cell lines against the NCATS MIPE library collection: INA6_PLB cell viability assay (AID 1918965; note: nearly all actives have a fitted effect of over 55% in size; note: potency is the fitted concentration of half-maximal effect)
# Summary of the method: as §4
# [12] = Quantitative High-Throughput drug screen in 47 multiple myeloma cell lines against the NCATS MIPE library collection: H1112_PLB cell viability assay (AID 1918967; note: nearly all actives have a fitted effect of over 30% in size)
# Summary of the method: as §1
# [13] = Quantitative High-Throughput drug screen in 47 multiple myeloma cell lines against the NCATS MIPE library collection: KMS20_JCRB cell viability assay (AID 1918973); note: nearly all actives have a fitted effect of over 45% in size; note: potency is the fitted concentration of half-maximal effect
# Summary of the method: as §1
# [14] = Quantitative High-Throughput drug screen in 47 multiple myeloma cell lines against the NCATS MIPE library collection: MMM1_PLB cell viability assay (AID 1918976); note: potency is the fitted concentration of half-maximal effect; nearly all actives have a fitted effect of over 35% in size
# Summary of the method: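 ATP-based luminescence (CellTiter-Glo, 5 min RT incubation) quantified surviving cells following two days' treatment with MIPE 4.0 agents at 37 °C, 5% CO2.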
# [15] = Quantitative High-Throughput drug screen in 47 multiple myeloma cell lines against the NCATS MIPE library collection: KHM11_PLB cell viability assay (AID 1918962); note: nearly all actives have a fitted effect of over 35% in size
# Summary of the method: as §3
# [16] = Quantitative High-Throughput drug screen in 47 multiple myeloma cell lines against the NCATS MIPE library collection: KMS26_JCRB cell viability assay (AID 1918975); note: nearly all actives have a fitted effect of over 45% in size; note: potency is the fitted concentration of half-maximal effect
# Summary of the method: as §3
# [17] = Quantitative High-Throughput drug screen in 47 multiple myeloma cell lines against the NCATS MIPE library collection: Karpas620_DSMZ cell viability assay (AID 1918959); note: nearly all actives have a fitted effect of over 30% in size; note: potency is the fitted concentration of half-maximal effect
# Summary of the method: as §3
# [18] = Quantitative High-Throughput drug screen in 47 multiple myeloma cell lines against the NCATS MIPE library collection: Karpas417_ECACC cell viability assay (AID 1918961); conditions: Karpas417 myeloma viability, CellTiter-Glo ATP luminescence, 48 h; viability (% of DMSO): at 45.8 µM (top of the series); note: potency is the fitted concentration of half-maximal effect
# Summary of the method: as §4
# [19] = Quantitative High-Throughput drug screen in 47 multiple myeloma cell lines against the NCATS MIPE library collection: KMS21BM_JCRB cell viability assay (AID 1918974); conditions: ATP luminescence, 48 h; viability: at 45.8 µM (top of the series) unless noted
# Summary of the method: as §1
compound,measurement,setting,value
COC(=O)N[C@H](C(=O)N1CCC[C@@H]1c1ncc(-c2ccc(-c3ccc(-c4cnc([C@@H]5CCCN5C(=O)[C@@H](NC(=O)OC)C(C)C)[nH]4)cc3)cc2)[nH]1)C(C)C,Potency,[1],23.5 µM (active)
same,Potency,[2],16.6 µM (active)
same,Potency,[3],18.7 µM (active)
same,Potency,[4],20.9 µM (active)
same,Potency,[5],23.5 µM (active)
same,Potency,[6],23.5 µM (active)
same,Potency,[7],23.5 µM (active)
same,Potency,[8],20.9 µM (active)
same,Potency,[9],16.6 µM (active)
CC(=O)OC1C(C)OC(Oc2c(-c3ccc(O)cc3)oc3cc(O)cc(O)c3c2=O)C(O)C1OC(C)=O (stereo not drawn),Potency,[10],inactive
same,Potency,[3],inactive
same,Potency,[11],9.35 µM (active)
same,Potency,[12],inactive
same,Potency,[13],11.8 µM (active)
same,Potency,[14],2.96 µM (active)
CO[C@H]1C(=O)[C@]2(C)[C@@H](OC)C[C@H]3OC[C@@]3(OC(C)=O)[C@H]2[C@H](OC(=O)c2ccccc2)[C@]2(O)C[C@H](OC(=O)[C@H](O)[C@@H](NC(=O)OC(C)(C)C)c3ccccc3)C(C)=C1C2(C)C,Potency,[10],inactive
same,Potency,[2],inactive
same,Potency,[3],inactive
same,Potency,[11],inactive
same,Potency,[12],inactive
same,Potency,[8],inactive
same,Potency,[9],inactive
same,Potency,[13],inactive
O=C(OCC#CCSc1nnc(-c2cccc3ccccc23)o1)c1cc2ccccc2s1,Potency,[1],inactive
same,Potency,[2],inactive
same,Potency,[15],inactive
same,Potency,[3],inactive
same,Potency,[4],inactive
same,Potency,[11],inactive
same,Potency,[12],inactive
same,Potency,[7],inactive
same,Potency,[8],16.6 µM (active)
same,Potency,[9],inactive
same,Potency,[16],inactive
Cc1ccccc1C(C(=O)NC1CCCCC1)N(C(=O)Cn1ccnc1C)c1cccc(F)c1 (stereo not drawn),Potency,[10],inactive
same,Potency,[17],inactive
same,Potency,[2],inactive
same,Potency,[3],inactive
same,Potency,[6],18.7 µM (active)
same,Potency,[7],inactive
same,Potency,[8],8.33 µM (active)
same,Potency,[9],2.35 µM (active)
CCCCCN(C)CCC(O)(P(=O)(O)O)P(=O)(O)O,Potency,[1],inactive
same,Potency,[17],inactive
same,viability (% of DMSO),[18],78.6% (active)
same,Potency,[15],inactive
same,Potency,[3],inactive
same,Potency,[4],inactive
same,Potency,[12],inactive
same,Potency,[7],inactive
COc1cc(N2CCC(N3CCN(C)CC3)CC2)ccc1Nc1ncnc(Nc2ccccc2S(=O)(=O)C(C)C)n1,Potency,[1],inactive
same,Potency,[3],5.26 µM (active)
same,Potency,[4],inactive
same,Potency,[11],14.8 µM (active)
same,Potency,[8],23.5 µM (active)
same,Potency,[9],inactive
same,Potency,[19],inactive
CC(=O)O[C@]1(C(C)=O)CC[C@@H]2[C@@H]3C[C@H](C)C4=CC(=O)CC[C@]4(C)[C@H]3CC[C@@]21C,Potency,[10],26.4 µM (active)
same,Potency,[2],4.69 µM (active)
same,Potency,[3],inactive
same,Potency,[4],inactive
same,Potency,[11],18.7 µM (active)
same,Potency,[5],20.9 µM (active)
same,Potency,[6],18.7 µM (active)
same,Potency,[7],inactive
same,Potency,[8],16.6 µM (active)
same,Potency,[9],inactive
same,Potency,[16],23.5 µM (active)
O=c1cc(-c2ccc(O)cc2)oc2cc(O)cc(O)c12,Potency,[10],20.9 µM (active)
same,Potency,[5],3.32 µM (active)
same,Potency,[8],13.2 µM (active)
same,Potency,[14],18.7 µM (active)
O=C(O)c1cc(O)c2c(c1)C(=O)c1cccc(O)c1C2=O,Potency,[10],34 µM (active)
same,Potency,[1],inactive
same,Potency,[3],inactive
same,Potency,[12],inactive
same,Potency,[9],inactive
COc1ccc(Cc2ccc(NC(N)=O)cc2)cc1-c1cccc(Cl)c1,Potency,[10],inactive
same,Potency,[3],inactive
same,Potency,[12],inactive
c1cc(-c2sc(-c3ccncc3)c(-c3ccncc3)c2-c2ccncc2)ccn1,Potency,[10],inactive
same,Potency,[11],18.7 µM (active)
same,Potency,[5],16.6 µM (active)
same,Potency,[7],3.32 µM (active)
same,Potency,[9],2.96 µM (active)
COc1ccc(-c2coc3cc(O)cc(O)c3c2=O)cc1,Potency,[10],inactive
same,Potency,[17],18.7 µM (active)
same,Potency,[3],inactive
same,Potency,[5],inactive
same,Potency,[6],inactive
same,Potency,[8],inactive
same,Potency,[13],inactive
CCC(=O)NC[C@H](Cc1ccc(OCCc2nc(-c3ccccc3)oc2C)cc1)NC(C)=CC(=O)c1ccc(C(F)(F)F)cc1,Potency,[10],23.5 µM (active)
same,Potency,[17],inactive
same,Potency,[3],inactive
same,Potency,[12],inactive
same,Potency,[6],inactive
same,Potency,[8],26.4 µM (active)
same,Potency,[9],7.43 µM (active)
same,Potency,[13],inactive
same,Potency,[16],20.9 µM (active)
same,Potency,[14],20.9 µM (active)
CN1C[C@H]2c3ccccc3Oc3ccc(Cl)cc3[C@@H]2C1,Potency,[10],inactive
same,Potency,[3],inactive
same,Potency,[12],inactive
same,Potency,[8],inactive
same,Potency,[13],inactive
CC1(C)O[C@H]2C[C@@H]3[C@H]4CCC5=CC(=O)C=C[C@]5(C)[C@@]4(F)[C@@H](O)C[C@]3(C)[C@]2(C(=O)CO)O1,Potency,[1],0.0037 µM (active)
same,Potency,[17],inactive
same,Potency,[18],0.0118 µM (active)
same,Potency,[3],inactive
same,Potency,[4],inactive
same,Potency,[11],inactive
same,Potency,[5],inactive
same,Potency,[9],inactive
same,Potency,[16],inactive
O=C1C[C@@H](c2ccc(O)cc2)Oc2cc(O)cc(O)c21,Potency,[10],inactive
same,Potency,[15],inactive
same,Potency,[3],inactive
same,Potency,[4],inactive
same,Potency,[12],inactive
same,Potency,[7],0.0118 µM (active)
same,Potency,[9],inactive
same,Potency,[14],1.48 µM (active)
O=C(NC1CCOCC1)c1ccc(-c2cc(-c3cn[nH]c3-c3ccccn3)ccn2)cc1,Potency,[10],inactive
same,Potency,[1],0.0296 µM (active)
same,Potency,[3],inactive
same,Potency,[11],inactive
same,Potency,[5],inactive
same,Potency,[12],inactive
same,Potency,[7],inactive
same,Potency,[8],inactive
same,Potency,[9],inactive
